Inconclusive results are not listed. The source made the active and inactive calls. Rule for the calls, unless noted: active = hit-call score of the fitted dose curve at least 0.9, where 1 is the maximum; inactive = score below 0.9.
What was measured:
[1] = CCTE_Mundy_HCI_Cortical_Synap_Neur_Matur_NeuriteSpotCountPerNeuriteLength: CCTE's Synaptogenesis and Neurite Maturation Assay in rat cortical cells for Neurite Spot Count per Neurite Length, Mundy Lab (AID 2284210)
In short: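 Neurite-associated synapse density (synaptophysin puncta per unit neurite length) is measured by fluorescence high-content imaging in rat cortical cultures treated from DIV 7 and fixed at DIV 12, with DMSO as negative control.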

[2] = CCTE_Mundy_HCI_Cortical_NOG_NeuriteCount: CCTE's Neurite Outgrowth Assay in rat cortical cells for Neurite Count, Mundy Lab (AID 2284212);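 note: cells fixed about two days after chemical exposure began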
In short: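 Rat cortical primary cells; compound added 2 h post-plating, 1/10 dilution of working solution. Anti-betaIII-tubulin/AF488 ICC; ArrayScan neurite count vs DMSO.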

[3] = CCTE_Mundy_HCI_Cortical_NOG_NeuriteLength: CCTE's Neurite Outgrowth Assay in rat cortical cells for Neurite Length, Mundy Lab (AID 2284213);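 note: neurites imaged about 48 to 50 h after chemical exposure began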
In short: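 First, rat primary cortical cells were plated and, 2 h later, given test chemical as a 1/10 dilution. Finally, βIII-tubulin immunostaining enabled automated imaging of neurite length.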

[4] = CCTE_Mundy_HCI_Cortical_Synap_Neur_Matur_NeuriteSpotCountPerNeuron: CCTE's Synaptogenesis and Neurite Maturation Assay in rat cortical cells for Neurite Spot Count per Neuron Count, Mundy Lab (AID 2284215)
In short: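 Rat primary cortical cultures given AraC at DIV 5, dosed from DIV 7 to DIV 12 with media change. Fixed, stained for MAP2, synaptophysin and Hoechst; neurite-associated synaptophysin puncta per neuron quantified by high-content imaging versus DMSO.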

[5] = CCTE_Mundy_HCI_Cortical_Synap_Neur_Matur_SynapseCount: CCTE's Synaptogenesis and Neurite Maturation Assay in rat cortical cells for Synapse Count, Mundy Lab (AID 2284218)
In short: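 Endpoint: synapses/neuron by HCI (synaptophysin puncta on MAP2-labelled neurites, Hoechst nuclei). Rat primary cortical cells, AraC DIV 5, dosed DIV 7, fixed DIV 12; DMSO negative control.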

[6] = CCTE_Mundy_HCI_hN2_NOG_NeuriteCount: CCTE's Neurite Outgrowth Assay in human hN2 cells for Neurite Count, Mundy Lab (AID 2284219; active = hit-call score of the fitted dose curve at least 0.9, where 1 is the maximum)
In short: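 In this morphology assay, hNP1-derived neurons received test chemical 2 h post-plating and were fixed two days later in warm paraformaldehyde/sucrose containing Hoechst 33342. Neurites, labelled by rabbit anti-βIII-tubulin (1:800) and Alexa Fluor-488 (1:500), were counted automatically.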

[7] = CCTE_Mundy_HCI_hN2_NOG_NeuriteLength: CCTE's Neurite Outgrowth Assay in human hN2 cells for Neurite Length, Mundy Lab (AID 2284220; active = hit-call score of the fitted dose curve at least 0.9, where 1 is the maximum)
In short: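 Using βIII-tubulin immunofluorescence and Hoechst nuclear counterstain, this component quantifies neurite length in hNP1-derived neurons.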

[8] = CCTE_Mundy_HCI_hN2_NOG_NeuronCount: CCTE's Neurite Outgrowth Assay in human hN2 cells for Neuron Count, Mundy Lab (AID 2284221; active = hit-call score of the fitted dose curve at least 0.9, where 1 is the maximum)
In short: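 Read-out is the number of betaIII-tubulin-positive neurons imaged by automated high-content analysis, with DMSO as negative control.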

[9] = CCTE_Mundy_HCI_Cortical_Synap_Neur_Matur_NeuriteCount: CCTE's Synaptogenesis and Neurite Maturation Assay in rat cortical cells for Neurite Count, Mundy Lab (AID 2284222)
In short: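 Rat cortical neurons, 96-well; AraC DIV 5; chemical + media change DIV 7; end DIV 12. Fix PFA/Hoechst, anti-MAP2 + anti-synaptophysin IF. HCI neurite count vs DMSO baseline.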

[10] = CCTE_Mundy_HCI_Cortical_Synap_Neur_Matur_CellBodySpotCount: CCTE's Synaptogenesis and Neurite Maturation Assay in rat cortical cells for Cell Body Spot Count, Mundy Lab (AID 2284223)
In short: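 Primary rat cortical cultures, AraC added at DIV 5; dosed DIV 7 through DIV 12 […]. Fixed, stained for MAP2 and synaptophysin with Hoechst; cell body-associated synaptophysin puncta per neuron counted by high-content imaging, loss vs DMSO.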

[11] = CCTE_Mundy_HCI_hNP1_Pro_ResponderAvgInten: CCTE's Proliferation Assay in human neuroprogenitor cells, Mundy Lab (AID 2284224; active = hit-call score of the fitted dose curve at least 0.9, where 1 is the maximum;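 note: human neural progenitor cells hNP1 derived from WA09 embryonic stem cells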)
In short: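 Human neuroprogenitors (hNP1, WA09 lineage) receive test chemical after 40 to 44 hours of attachment. A four-hour BrdU pulse begins twenty hours later, followed by fixation and high content imaging; signal is referenced to DMSO controls.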

[12] = UKN4_HCS_LUHMES_cell_viability: Viability Assessment in the University of Konstanz (UKN) Leist Lab Neurite Outgrowth Assay in human LUHMES cells (UKN4) (AID 2284232)
In short: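 Measured in replated, 2-day-differentiated LUHMES cells treated 24 h; stained 30 min with H-33342 and calcein-AM before high-content imaging.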

[13] = UKN2_HCS_IMR90_cell_viability: Viability Assessment in the University of Konstanz (UKN) Leist Lab Neural Crest Cell Migration Assay in human induced IMR90 Pluripotent Stem Cells (UKN2) (AID 2284233);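 note: viability of neural crest cells differentiated from IMR90 iPSC measured by calcein-AM fluorescence imaging; cells exposed to compound for 24 h after a 24 h migration phase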
In short: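 cMINC format, iPSC-derived neural crest (IMR90); 24 h migration (EGF/FGF, N2-S), then 24 h toxicant. Calcein-AM/H-33342 stain 30 min; fluorescence intensity by HCS; DMSO-normalised, bidirectional fitting.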

[14] = CCTE_Mundy_HCI_hNP1_Casp3_7: CCTE's Caspase-Glo 3/7 Assay in human neuroprogenitor cells for Apoptosis, Mundy Lab (AID 2284240)
In short: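 Neuroepithelial-lineage stem cells from WA09 embryonic cells were treated with chemicals after 40–44 h of culture. Twenty-four hours later, caspase-3/7 activation was detected luminescently after a 30 min room-temperature reagent step, with DMSO as baseline.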

[15] = CCTE_Mundy_HCI_hNP1_CellTiter: CCTE's Cell Titer-Glo 2 Assay in human neuroprogenitor cells for Viability, Mundy Lab (AID 2284241; active = hit-call score of the fitted dose curve at least 0.9, where 1 is the maximum)
In short: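 Measures ATP content in human neural progenitors derived from WA09 embryonic cells. Read-out at 26.5 hours after dosing, with DMSO serving as the negative control and baseline.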

[16] = CCTE_Mundy_HCI_Cortical_Synap_Neur_Matur_NeuronCount: CCTE's Synaptogenesis and Neurite Maturation Assay in rat cortical cells for Neuron Count, Mundy Lab (AID 2284242; active = hit-call score of the fitted dose curve at least 0.9, where 1 is the maximum;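 note: hits reduce neuron count versus DMSO baseline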)
In short: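 Measured at DIV 12: fluorescently labelled neurons (Hoechst nuclei, MAP2) in rat primary cortical cultures, counted by high-content imaging. AraC suppressed glia from DIV 5; DMSO served as negative control.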

[17] = IUF_NPC2c_oligodendrocyte_migration_120hr: Leibniz Research Institute for Environmental Medicine (IUF) 120-hour Neural Progenitor Cell Migration Assay for Oligodendrocyte Migration (NPC2c) (AID 2284297);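 note: O4-positive oligodendrocyte migration distance divided by radial glia migration distance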
In short: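 Human fetal neural progenitor spheres (0.3 mm) are plated on poly-D-lysine/laminin in N2 differentiation medium and exposed for 120 h, with half-medium renewal at day 3. Oligodendrocyte (O4+) migration distance comes from ICC imaging, normalised to radial glia migration.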

[18] = IUF_NPC2a_radial_glia_migration_120hr: Leibniz Research Institute for Environmental Medicine (IUF) 120-hour Neural Progenitor Cell Migration Assay for Radial Glia Migration (NPC2a) (AID 2284298)
In short: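 Human fetal-cortex neural progenitor spheres (0.3 mm) plated on poly-D-lysine/laminin in N2 differentiation medium, exposed 120 h at 37C with half-medium renewal at day 3. Radial glia migration distance (um) measured from Hoechst-stained nuclei images; DMSO baseline.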

[19] = IUF_NPC2a_radial_glia_migration_72hr: Leibniz Research Institute for Environmental Medicine (IUF) 72-hour Neural Progenitor Cell Migration Assay for Radial Glia Migration (NPC2a) (AID 2284299)
In short: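 Spheres of human primary neural progenitors migrate on poly-D-lysine/laminin under compound exposure at 37C, 5% CO2. The 72 h radial glia migration distance comes from brightfield images, measured manually.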

[20] = IUF_NPC2b_neuronal_migration_120hr: Leibniz Research Institute for Environmental Medicine (IUF) 120-hour Neural Progenitor Cell Migration Assay for Neuron Migration (NPC2b) (AID 2284300)
In short: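 0.3 mm hNPC spheres on poly-D-lysine/laminin in N2 differentiation medium exposed 120 h, half-medium refresh day 3; 7 concentrations, DMSO max 0.1%. Neuron (TUBB3) distance from sphere core by ICC imaging, normalised to radial glia migration.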

[21] = IUF_NPC3_neuronal_differentiation_120hr: Leibniz Research Institute for Environmental Medicine (IUF) 120-hour Neuronal Differentiation Assay (NPC3) (AID 2284301)
In short: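 Neuronal differentiation of primary human neural progenitors measured by high-content imaging: percent TUBB3+ of Hoechst+ nuclei within migrated area at 120 h, seven-point serial dilution plus solvent control, gain or loss relative to DMSO.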

[22] = IUF_NPC4_neurite_length_120hr: Leibniz Research Institute for Environmental Medicine (IUF) 120-hour Neuronal Morphology Assay for Neurite Length (NPC4) (AID 2284302)
In short: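 Neurons from differentiating human fetal neural progenitor spheres are scored for average neurite length after five days of compound exposure. Fitting uses DMSO as negative control.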

[23] = IUF_NPC4_neurite_area_120hr: Leibniz Research Institute for Environmental Medicine (IUF) 120-hour Neuronal Morphology Assay for Neurite Area (NPC4) (AID 2284305; active = hit-call score of the fitted dose curve at least 0.9, where 1 is the maximum)
In short: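 Endpoint at 120 h: automated imaging of TUBB3/Hoechst-stained differentiating human neural progenitor spheres, neurite area per neuron from skeletonization. DMSO solvent control, not above 0.1%, set the baseline; medium was half-replaced on day 3.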

[24] = IUF_NPC2-5_cytotoxicity_72hr: Cytotoxicity Assessment at 72 hours in the Leibniz Research Institute for Environmental Medicine (IUF) Neural Progenitor Cell Migration and Differentiation Assay for Cytotoxicity (NPC2-5) (AID 2284306; active = hit-call score of the fitted dose curve at least 0.9, where 1 is the maximum;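 note: LDH release into supernatant measured by resorufin fluorescence marking membrane damage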)
In short: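 Primary human neural progenitor spheres migrate and differentiate on laminin. Compound is present from the start of differentiation, with DMSO kept at or below 0.1%. At 72 h, supernatant LDH is quantified fluorometrically, with values fitted in the positive direction.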

[25] = IUF_NPC2-5_cytotoxicity_120hr: Cytotoxicity Assessment at 120 hours in the Leibniz Research Institute for Environmental Medicine (IUF) Neural Progenitor Cell Migration and Differentiation Assay (NPC2-5) (AID 2284307; active = hit-call score of the fitted dose curve at least 0.9, where 1 is the maximum)
In short: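 Human fetal (GW 16-19) neural progenitor spheres (0.3 mm) plated on poly-D-lysine/laminin in N2 differentiation medium, exposed 120 h with half-medium renewal at day 3; 7 concentrations plus solvent control, DMSO ≤0.1%. LDH release in supernatant read by resorufin fluorescence.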

[26] = IUF_NPC2-5_cell_number_120hr: Cell Number Assessment at 120 hours in the Leibniz Research Institute for Environmental Medicine (IUF) Neural Progenitor Cell Migration and Differentiation Assay (NPC2-5) (AID 2284308);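 note: count of Hoechst-stained nuclei in migration zone around plated human neural progenitor spheres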
In short: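 Human fetal neural progenitor spheres (0.3 mm) plated on poly-D-lysine/laminin in N2 differentiation medium, exposed five days across 7 concentrations with half-medium refresh at day 3. Hoechst-positive nuclei counted in migration area at 120 h, relative to DMSO.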

[27] = IUF_NPC2-5_viability_120hr: Viability Assessment at 120 hours in the Leibniz Research Institute for Environmental Medicine (IUF) Neural Progenitor Cell Migration and Differentiation Assay (NPC2-5) (AID 2284312)
In short: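 Human fetal (GW 16-19) neural progenitor spheres of 0.3 mm were plated on poly-D-lysine/laminin in N2 differentiation medium and exposed from day 0 for 120 h, with half-medium refresh at day 3. Viability was read as alamar blue resazurin-to-resorufin fluorescence against DMSO.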

Measured: AC50

C[n+]1ccc(-c2cc[n+](C)cc2)cc1
active: [2] 29.6 µM | [3] 29.8 µM | [4] 0.989 µM | [5] 1.01 µM | [8] 50 µM | [9] 1.21 µM | [10] 14.4 µM | [11] 85.1 µM | [16] 0.763 µM | [18] 1.98 µM
inactive: all other assays above

Reference: PubChem BioAssay (EPA / NIEHS)
